These results are taken from PubChem BioAssay (Tox21).

A number with no mark means an inactive call. Inconclusive results are not listed. Active and inactive are the calls of the source. Unless noted, calls come from the whole dose curve; as a rule, active = well fitted curve in the direction sought with a large enough effect in the repeat runs; inconclusive = weak or mixed curves; inactive = no such curve, though single readings can be large; an effect the other way counts as inactive or inconclusive.

Experiment [1] can be described thus: qHTS assay to identify small molecule agonists of the androgen receptor (AR) signaling pathway in the presence of an antagonist - cell viability counter screen (AID 1259379).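 Note: MDA-kb2 human breast cancer cells carrying an MMTV luciferase reporter; series mostly up to about 92 µM; nearly all actives have a fitted effect of over 25% in size.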 A digest of the protocol: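 Viability counter screen: CellTiter-Fluor fluorescence, measured in the same wells as the luciferase read-out. MDA-kb2 cells, 3,000/well, with nilutamide at 3.0uM final and compounds at 15 concentrations, 16 hr at 37C, 0% CO2.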
For orientation: Quantitative high-throughput screening tests each substance at several concentrations.

Experiment [2] in a line: qHTS assay to identify small molecule agonists of the estrogen receptor beta (ER-beta) signaling pathway - cell viability counter screen (AID 1259380). Note: nearly all actives have a fitted effect of over 30% in size. A digest of the protocol: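 Luminescence read-out (CellTiter-Glo, 30 min, room temp) taken in the same wells as the beta-lactamase reporter assay; ER-beta-UAS-bla HEK293T cells exposed to DMSO-dissolved compounds for 16 hr at 37C in 2% charcoal-stripped FBS medium.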

The target in experiment [3] is Androgen receptor (Homo sapiens) (UniProt P10275). Description: qHTS assay to identify small molecule agonists of the androgen receptor (AR) signaling pathway in the presence of an antagonist (AID 1259381; calls by dose curve; note: nearly all actives have a fitted effect of over 15% in size; note: potency is the fitted concentration of half-maximal effect). A digest of the protocol:
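Luciferase read-out (ONE-Glo, 30min room temperature) in MDA-kb2 MMTV-reporter cells; agonist mode run in presence of AR antagonist nilutamide, 3.0uM final. Compounds tested as 15-point series, 16hr exposure at 37C, 0% CO2.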

The nature of experiment [4]: qHTS assay to identify small molecule antagonists of the estrogen receptor beta (ER-beta) signaling pathway - cell viability counter screen (AID 1259382). Note: series mostly up to about 92 µM; nearly all actives have a fitted effect of over 55% in size. A digest of the protocol:
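Luminescent ATP read-out (CellTiter-Glo, 30 min, RT) taken in the same wells as the bla reporter assay. HEK293T ER-beta-UAS-bla cells in 2% charcoal-stripped FBS were exposed to compounds with 1nM E2 for 16 hr at 37C.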

Experiment [5] deals with Estrogen receptor (Homo sapiens) (UniProt P03372). Description: qHTS assay to identify small molecule agonists of the estrogen receptor alpha (ER-alpha) signaling pathway in the presence of an antagonist (AID 1259383; calls by dose curve; note: top concentration of the series differs between compounds; nearly all actives have a fitted effect of over 15% in size). A digest of the protocol: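 Luciferase luminescence (ONE-Glo, 30min at room temperature) measured in VM7Luc4E2 cells after 22hr compound exposure at 15 concentrations, with 10.0nM ICI-182,780 final present; cells express endogenous ER-alpha and carry four EREs upstream of luciferase.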
Sequence of Estrogen receptor (Homo sapiens) (P03372 whole entry, looked up): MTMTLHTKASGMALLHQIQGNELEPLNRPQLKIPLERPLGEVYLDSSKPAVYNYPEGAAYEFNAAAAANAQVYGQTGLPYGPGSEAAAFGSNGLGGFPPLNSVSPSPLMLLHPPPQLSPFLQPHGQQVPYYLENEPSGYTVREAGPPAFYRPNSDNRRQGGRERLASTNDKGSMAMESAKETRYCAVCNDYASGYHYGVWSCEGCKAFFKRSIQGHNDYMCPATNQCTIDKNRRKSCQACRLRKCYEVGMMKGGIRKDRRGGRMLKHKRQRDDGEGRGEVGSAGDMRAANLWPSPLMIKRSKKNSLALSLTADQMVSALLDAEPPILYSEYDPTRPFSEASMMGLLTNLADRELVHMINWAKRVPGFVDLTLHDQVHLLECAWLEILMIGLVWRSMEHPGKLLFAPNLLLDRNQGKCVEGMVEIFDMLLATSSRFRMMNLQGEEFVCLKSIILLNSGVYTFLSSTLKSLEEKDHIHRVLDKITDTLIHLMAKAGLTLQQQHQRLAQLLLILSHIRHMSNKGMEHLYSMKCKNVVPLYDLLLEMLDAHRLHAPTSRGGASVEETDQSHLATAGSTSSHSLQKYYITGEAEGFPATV

Experiment [6] can be described thus: qHTS assay to identify small molecule agonists or antagonists of the thyroid stimulating hormone receptor (TSHR) signaling pathway - wild type cell line counter screen (AID 1259384; calls by dose curve). The gist of the method:
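Wild-type HEK293 cells were plated 18 h at 37 C/5% CO2, pin-dosed with compound plus Ro20-1724 medium, held 30 min at room temperature, then given cAMP-d2 and anti-cAMP-cryptate; fluorescence was read after 1 h. Fifteen concentrations, triplicate.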

The target of experiment [7] is Thyrotropin receptor (Homo sapiens) (UniProt P16473). Description: qHTS assay to identify small molecule antagonists of the thyroid stimulating hormone receptor (TSHR) signaling pathway (AID 1259385; calls by dose curve; note: nearly all actives have a fitted effect of over 20% in size). A digest of the protocol:
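TSHR-HEK293 cells were plated and held 18 h at 37C/5% CO2, then given compound plus Ro20-1724 and stimulated with TSH at 1.5 ng/mL final. After 30 min at room temperature, cAMP was detected with cAMP-d2/anti-cAMP-cryptate (1 h) by fluorescence.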

A short description of experiment [8]: qHTS assay to identify small molecule agonists of the estrogen receptor alpha (ER-alpha) signaling pathway in the presence of an antagonist - cell viability counter screen (AID 1259386). Note: series mostly up to about 92 µM; nearly all actives have a fitted effect of over 30% in size. A digest of the protocol: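 Read-out: CellTiter-Fluor fluorescence after 1hr reagent incubation, measured in the same wells as the luciferase readout. VM7Luc4E2 cells were exposed to 15 compound concentrations with 10.0nM ICI-182,780 for 22hr at 37C.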

In experiment [9] the target is Estrogen receptor beta (Homo sapiens) (UniProt Q92731). The experiment is described as follows: qHTS assay to identify small molecule agonists of the estrogen receptor beta (ER-beta) signaling pathway (AID 1259377; active = well fitted activation curve with a large enough effect in the signal ratio in the repeat runs, not every such curve was filed as active; the % refers to the signal ratio). The gist of the method:
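ER-beta-UAS-bla HEK293T cells in medium with 2% charcoal-stripped FBS were exposed to compounds for 16 h at 37C. Beta-lactamase reporter activity was read as fluorescence after 2 h with LiveBLAzer B/G FRET substrate at room temperature.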

The target is the same in experiment [10]. The experiment is described as follows: qHTS assay to identify small molecule antagonists of the estrogen receptor beta (ER-beta) signaling pathway (AID 1259378; active = well fitted inhibition curve with a large enough effect in the signal ratio in the repeat runs, not every such curve was filed as active; the % refers to the signal ratio). The gist of the method: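 ER-beta-UAS-bla HEK293T (GripTite) cells in 2% charcoal-stripped FBS medium were preincubated 6 hr at 37C, dosed with compound, then stimulated with 1 nM E2 (final) for 16 hr; beta-lactamase reporter read by B/G FRET fluorescence after 2 hr substrate loading.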
% is set by controls: 0 for no effect and ±100 for the full control effect.

Sequence of Thyrotropin receptor (Homo sapiens) (P16473 whole entry, looked up): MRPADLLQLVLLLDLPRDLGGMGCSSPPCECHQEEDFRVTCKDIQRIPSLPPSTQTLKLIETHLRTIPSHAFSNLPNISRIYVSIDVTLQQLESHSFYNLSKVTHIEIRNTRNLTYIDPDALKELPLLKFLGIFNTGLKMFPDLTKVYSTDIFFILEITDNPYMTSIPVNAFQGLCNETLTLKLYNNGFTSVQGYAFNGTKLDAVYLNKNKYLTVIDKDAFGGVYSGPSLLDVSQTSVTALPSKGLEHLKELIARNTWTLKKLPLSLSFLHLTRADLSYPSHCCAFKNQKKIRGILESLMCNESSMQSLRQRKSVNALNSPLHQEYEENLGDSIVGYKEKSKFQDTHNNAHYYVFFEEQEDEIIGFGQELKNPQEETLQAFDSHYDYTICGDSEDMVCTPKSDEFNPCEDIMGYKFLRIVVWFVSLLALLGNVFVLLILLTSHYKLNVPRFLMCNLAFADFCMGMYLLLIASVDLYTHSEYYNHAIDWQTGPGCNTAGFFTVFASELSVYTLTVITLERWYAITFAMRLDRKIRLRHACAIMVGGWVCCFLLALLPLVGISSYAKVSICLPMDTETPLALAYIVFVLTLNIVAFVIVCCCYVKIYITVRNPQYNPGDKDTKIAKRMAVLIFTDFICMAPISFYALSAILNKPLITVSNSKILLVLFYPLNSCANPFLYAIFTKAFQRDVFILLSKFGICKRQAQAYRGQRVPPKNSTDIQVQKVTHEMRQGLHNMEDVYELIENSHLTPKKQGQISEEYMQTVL
Sequence of Androgen receptor (Homo sapiens) (P10275 whole entry, looked up): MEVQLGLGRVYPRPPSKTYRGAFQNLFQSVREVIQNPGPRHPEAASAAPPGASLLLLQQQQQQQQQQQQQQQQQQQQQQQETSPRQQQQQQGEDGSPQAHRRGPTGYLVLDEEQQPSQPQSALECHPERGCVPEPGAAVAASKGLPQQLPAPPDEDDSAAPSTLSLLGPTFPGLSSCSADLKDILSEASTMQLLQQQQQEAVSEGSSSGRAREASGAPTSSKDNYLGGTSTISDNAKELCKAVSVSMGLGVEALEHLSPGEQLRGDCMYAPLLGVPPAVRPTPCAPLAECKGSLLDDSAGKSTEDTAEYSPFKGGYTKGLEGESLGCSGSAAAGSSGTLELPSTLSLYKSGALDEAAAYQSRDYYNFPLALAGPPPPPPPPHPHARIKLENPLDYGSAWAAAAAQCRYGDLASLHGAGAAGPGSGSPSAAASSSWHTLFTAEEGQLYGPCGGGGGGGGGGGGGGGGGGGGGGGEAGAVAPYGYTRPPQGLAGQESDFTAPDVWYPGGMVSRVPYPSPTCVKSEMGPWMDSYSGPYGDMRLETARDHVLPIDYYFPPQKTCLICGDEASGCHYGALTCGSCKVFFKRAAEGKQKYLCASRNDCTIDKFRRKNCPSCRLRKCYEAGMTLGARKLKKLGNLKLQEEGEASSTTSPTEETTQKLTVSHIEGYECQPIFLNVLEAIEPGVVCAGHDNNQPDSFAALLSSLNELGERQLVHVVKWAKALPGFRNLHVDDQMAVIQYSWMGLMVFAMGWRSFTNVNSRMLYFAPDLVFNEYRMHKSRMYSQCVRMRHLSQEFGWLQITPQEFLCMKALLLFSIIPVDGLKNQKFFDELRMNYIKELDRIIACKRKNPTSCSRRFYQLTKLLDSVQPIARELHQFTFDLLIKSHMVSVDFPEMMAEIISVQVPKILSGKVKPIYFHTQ
Sequence of Estrogen receptor beta (Homo sapiens) (Q92731 whole entry, looked up): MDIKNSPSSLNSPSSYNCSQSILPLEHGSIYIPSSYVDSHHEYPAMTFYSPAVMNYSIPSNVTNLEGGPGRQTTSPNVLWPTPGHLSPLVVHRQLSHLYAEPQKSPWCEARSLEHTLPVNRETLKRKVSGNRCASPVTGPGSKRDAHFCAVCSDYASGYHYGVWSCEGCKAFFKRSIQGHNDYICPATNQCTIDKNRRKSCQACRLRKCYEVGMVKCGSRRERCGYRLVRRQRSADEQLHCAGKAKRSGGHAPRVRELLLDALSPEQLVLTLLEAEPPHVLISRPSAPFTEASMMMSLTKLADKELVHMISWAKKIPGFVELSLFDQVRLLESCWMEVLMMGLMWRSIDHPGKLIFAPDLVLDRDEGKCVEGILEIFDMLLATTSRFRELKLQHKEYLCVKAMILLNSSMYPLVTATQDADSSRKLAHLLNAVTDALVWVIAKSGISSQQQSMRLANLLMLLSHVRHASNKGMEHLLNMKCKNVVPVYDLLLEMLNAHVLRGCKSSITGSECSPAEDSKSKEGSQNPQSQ

As for `CCCCS(=O)(=O)N[C@@H](Cc1ccc(OCCCCC2CCNCC2)cc1)C(=O)O`, the Potency result in experiment [1], in experiment [2], in experiment [3] and in experiment [8] was “inactive” throughout. Also, the compound was classed as inactive in experiment [4], in experiment [5], in experiment [6] and in [7].

Regarding `C=CN1CCCCCC1=O`, the Potency entry in experiment [9], in [10], in experiment [1] and in experiment [8] was “inactive” each time. Moreover, the compound was classed as inactive in experiment [4], in experiment [6] and in experiment [7].

With `CN1CCN(c2cc3c(nn2)Oc2ccccc2N3C)CC1`, in experiment [9], the activation was 7.81% [at 19 µM]. For the same compound, the activity change, negative = cytotoxicity is 0.723% [at 19 µM] in experiment [1], 2.64% [at 19 µM] in [2], -0.299% [at 19 µM] in experiment [4] and -4.4% [at 19 µM] in experiment [8]. For the same compound, the cAMP activity change in experiment [6] is -3.2% [at 18.9 µM].

`COCCOC[C@H](CC1(C(=O)NC2CCC(C(=O)O)CC2)CCCC1)C(=O)Oc1ccc2c(c1)CCC2` (stereo partly specified): the Potency result in experiment [9], in [10], in experiment [2] and in experiment [3] was “inactive” throughout. Besides, the compound was classed as inactive in experiment [4], in experiment [5] and in experiment [7].

For the compound `CC(CO)(CO)[N+](=O)[O-]`, the Potency result in [10], in [1], in experiment [2] and in experiment [8] was “inactive” each time. The compound was classed as inactive in [4], in experiment [5] and in experiment [7].

Consider `O=C(O)c1cn(C2CC2)c2cc(N3CCNCC3)c(F)cc2c1=O`, for which the Potency entry in [9], in experiment [1], in experiment [2] and in experiment [8] was “inactive” each time. The call in experiment [4], in experiment [5], in [6] and in experiment [7] was inactive.

For the compound `Cc1coc2ccccc2c1=O`, the Potency entry in experiment [1], in experiment [2], in [3] and in experiment [8] was “inactive” throughout. Besides, the compound was classed as inactive in experiment [4] and in experiment [7].

Consider `CCOC(=O)COC(=O)c1ccccc1C(=O)OCC`, for which the Potency entry in experiment [9], in experiment [10], in experiment [1] and in experiment [8] was “inactive” throughout. Also, the call in experiment [4], in [6] and in experiment [7] was inactive.

On to `Cc1ccc(C(=O)Nc2ccc(S(=O)(=O)O)c3cc(S(=O)(=O)O)cc(S(=O)(=O)O)c23)cc1NC(=O)c1cccc(NC(=O)Nc2cccc(C(=O)Nc3cc(C(=O)Nc4ccc(S(=O)(=O)O)c5cc(S(=O)(=O)O)cc(S(=O)(=O)O)c45)ccc3C)c2)c1`, for which the Potency entry in [1], in experiment [2] and in [8] was “inactive” throughout. Moreover, the compound was classed as inactive in experiment [4], in experiment [5], in experiment [6] and in experiment [7].

In the case of `c1ccc(CCc2ccccc2)cc1`, the Potency result in experiment [9], in experiment [1], in experiment [2] and in experiment [8] was “inactive” throughout. Besides, the call in experiment [4], in [6] and in experiment [7] was inactive.

With `CCCCCCCCCCCCSC`, the Potency result in [9], in [10], in experiment [1] and in experiment [8] was “inactive” in each case. The compound was classed as inactive in [4], in experiment [6] and in [7].

As to `Cc1cccc(C)c1NC(=O)CC12CCCN1CCC2`, the Potency result in [9], in [1], in [2] and in [8] was “inactive” in each case. The compound was called inactive in [4], in [5], in experiment [6] and in experiment [7].

As to `O=C1NC(=O)C2CC=CCC12` (stereo unspecified), the Potency entry in [9], in [10], in experiment [1] and in experiment [8] was “inactive” in each case. In addition, the compound was classed as inactive in [4] and in experiment [6].

For `CCCC[N+](C)(CCCC)CCCC`, the Potency result in experiment [9], in experiment [1] and in [8] was “inactive” each time. For the same compound, the compound was called inactive in [4] and in experiment [7].

`O=C(c1ccccc1O)c1ccccc1O`: the Potency entry in experiment [9], in experiment [1], in experiment [2], in experiment [3] and in [8] was “inactive” throughout. The result in experiment [4], in [5] and in experiment [7] was inactive.

With `Nc1c2c(nc3c1CCC3)CCCC2`, the Potency entry in experiment [1], in experiment [2], in [3] and in experiment [8] was “inactive” each time. The compound was classed as inactive in experiment [4], in experiment [5], in experiment [6] and in experiment [7].

In the case of `CC(=O)N[C@H]1[C@H]([C@H](O)[C@H](O)CO)OC(C(=O)O)=C[C@@H]1N=C(N)N`, the Potency result in experiment [1], in experiment [2], in [3] and in [8] was “inactive” throughout. Also, the compound was called inactive in [4], in experiment [5], in experiment [6] and in experiment [7].

In the case of `CNC(=O)Nc1ccc(Cl)c(Cl)c1`, the Potency result in experiment [10], in [1], in experiment [3] and in experiment [8] was “inactive” each time. The compound was called inactive in experiment [4], in experiment [5], in experiment [6] and in experiment [7].

With `CCN(C=O)CC`, the Potency result in experiment [9], in [10], in [1] and in experiment [8] was “inactive” throughout. Besides, the call in experiment [4], in experiment [6] and in experiment [7] was inactive.

`COc1c(N2CCNC(C)C2)c(F)cc2c(=O)c(C(=O)O)cn(C3CC3)c12` (stereo unspecified): the Potency entry in experiment [9], in experiment [10], in [1] and in experiment [8] was “inactive” in each case. Besides, in experiment [4], the call was inactive.

For the compound `CCN(Cc1ccccc1)c1ccccc1`, the Potency result in experiment [9], in experiment [3] and in experiment [8] was “inactive” each time. The compound was classed as inactive in [4], in experiment [5] and in experiment [6].

On to `NO`, for which the Potency result in experiment [9], in experiment [1] and in [8] was “inactive” each time. The compound was called inactive in experiment [4], in [6] and in experiment [7].

With `CC(COc1ccccc1)NN` (stereo unspecified), the Potency entry in [9], in [10], in experiment [1] and in [8] was “inactive” throughout. Also, the outcome in experiment [4], in [6] and in experiment [7] was inactive.

`C[C@@H]1C[C@H]2[C@@H]3C[C@H](F)C4=CC(=O)C(Cl)=C[C@]4(C)[C@@]3(F)[C@@H](O)C[C@]2(C)[C@@]1(O)C(=O)CO`: the Potency result in experiment [1], in [2] and in [8] was “inactive” each time. Also, the Potency in experiment [3] was 4.7 nM (active). In addition, the result in experiment [4], in [5] and in [7] was inactive.
